aSyn UTR act: Activators via SNCA 5'UTR binding, MLPCN | alpha-synuclein 5'UTR reporter, activators screen | activity score, % (tested at 7.5 µM), hits read low | 7.1% of 300,000 active | AID 1814, 2009; in the data active = activity score below about -60%
Numbers stand for hits; 0 = inactive. A selection follows.

SMILES	aSyn UTR act
C/C(=N/Nc1nc(C)cc(-c2ccccc2)n1)c1ccco1	-76
CC1CCCCN1C(=S)NCCc1ccccc1 (configuration not stated)	-93
O=C(O)c1ccc(-c2nnc(-c3ccccc3)o2)cc1	-78
Cc1cnc(NC(=O)COc2ccccc2)s1	-142
Cc1cccc(Nc2nc(N)c([N+](=O)[O-])c(N3CCCC(C)C3)n2)c1 (configuration not stated)	0
O=[N+]([O-])c1cc(-c2nc(-c3ccncc3)no2)ccc1Cl	-79
Cc1ccc(NC(=O)c2cccc3cccnc23)cc1	-91
CCc1sc(C(=O)Nc2cccnc2)cc1Br	-110
Cc1ccc2nc(-c3cccc(NC(=O)c4ccco4)c3)[nH]c2c1	-121
Cc1ccc(Nc2nc3ccccc3s2)cc1	-171
O=C(OCCc1ccccc1)c1cc(O)c(O)c(O)c1	-105
Cc1cc2nc(C3CCN(Cc4nnnn4Cc4cccs4)CC3)[nH]c2cc1C	0
CCCOc1ccc2nc(NC(=O)OC)[nH]c2c1	0
CSc1cccc(NC(=O)/C=C/c2ccc(Cl)cc2)c1	-160
CCC(=O)n1nc(-c2ccco2)nc1SCc1ccccc1	-74
Cc1nc2ccccn2c1C(=O)N/N=C/c1ccc([N+](=O)[O-])o1	-81
O=C(CCc1ccccc1)Nc1ccc2c(c1)OCO2	-123
Cc1nn(Cc2cccc(F)c2)c(C)c1NC(=O)c1ccc(COc2ccccc2Cl)cc1	0
Cc1cc(C)n(CCN(C)C(=O)CCc2nnc(CCC3CCCCC3)o2)n1	-145
N#Cc1ccccc1CSc1nc2ccc(NC(=O)c3ccccc3C(=O)O)cc2s1	-87
CCOC(=O)c1c(C)[nH]c(N=Nc2ccccc2Cl)c1C	-119
C=CCN(C(=O)C1CSC2(C)CCC(=O)N12)c1nc(-c2ccccc2)cs1 (configuration not stated)	-68
c1cncc(-c2nc3ccccc3s2)c1	-147.7
COc1ccc(-c2ccc(-c3noc(-c4ccco4)n3)c(OC)n2)cc1	-126
COCCCNc1nnc(Cc2ccc(Cl)cc2)c(=O)[nH]1	0
SMILES	aSyn UTR act
C=CCNC(=O)C1CC(=O)N(c2ccc(OCc3ccccc3Cl)cc2)C1 (configuration not stated)	-111
CC(=O)n1nc(-c2ccco2)nc1SCc1ccccc1	-89
CC1(C)CC(=O)c2c(O)cc(OCc3ccc([N+](=O)[O-])cc3)cc2O1	-150
CN(CC(=O)Nc1ccc2c(c1)OCO2)S(=O)(=O)c1cccs1	-76.1
COc1cc(/C=C2\C(=O)N(CCC#N)N=C2C)ccc1OCC(=O)Nc1ccccc1	-164
COc1ccc(C(=O)C(CN2CCCC2)c2ccccc2)cc1 (configuration not stated)	-112
C=CCN=c1scc(C)n1/N=C/c1ccc(O)c(O)c1	-156
O=C1/C(=C/c2ccncc2)CCC/C1=C\c1ccncc1	-101
Cc1ccc(NN=C2c3ccccc3-c3ccccc32)cc1	-212
Cc1cc(N)n(-c2ccc3ccccc3c2)n1	-119
CCOC(=O)/C=C/COc1ccccc1[N+](=O)[O-]	-69.8
CCOc1cc(/C=C/C(=O)c2ccc3c(c2)OCCO3)ccc1OCC(=O)N(C)C	-185
O=C1C(=C2SCCCS2)CC/C1=C\c1ccc(F)cc1	0
CC(C)CSc1nc2ccccc2[nH]1	-95.2
CN(C)c1ccc(-c2ccc3c(=O)c4ccccc4n(C)c3c2)cn1	-106
COc1ccc(NC(=S)Nc2ccc3nsnc3c2)cc1	-207
O=C(Nc1cc(Br)ccc1O)c1cc(-c2ccco2)on1	-133.5
CCCC(=O)Nc1cc(C)c2c(=O)oc3ccccc3c2n1	-73.9
COc1ccc(N2C(=S)NC3N2C(=S)NC3(C)c2ccccc2)cc1 (configuration not stated)	-93
COc1ccc(C(=O)CCNc2ccc(F)cc2)cc1	-114.2
CCC(=O)N1N=C(c2c(-c3ccccc3)c3cc(Cl)ccc3[nH]c2=O)CC1c1ccco1 (configuration not stated)	0
O=C(Nc1ccc(F)cc1)c1ccc2nsnc2c1	-175
Cc1cc(CN(C)C(=O)c2cc(COc3ccc(C)c(C)c3)on2)on1	-159
Cc1csc2nc(CSc3nc4ccccc4o3)c(Br)n12	-129.1
O=C(N/N=C\C=C\c1ccco1)c1cc(-c2ccc3ccccc3c2)n[nH]1	-145.7
SMILES	aSyn UTR act
Cc1ccc(NC(=O)CCn2nnc3ccccc32)cc1	-84
COc1ccc2oc(=O)c(C(=O)N3CCN(c4ccccc4)CC3)cc2c1	-68.1
CCOC(=O)c1ccc(NC(=O)Oc2ccccc2)cc1	-66
CCc1ccc2c(COC(=O)c3n[nH]c4ccccc34)cc(=O)oc2c1	-175
COc1ccccc1N1C(=O)C(Cl)=C(Nc2ccccc2O)C1=O	-127
O=C(Nc1ccccc1Cl)c1cc(=O)c2ccccc2o1	-144
O=C(NC1CCCC1)C1CC(c2ccc(F)cc2)=NO1 (configuration not stated)	-108
S=C(Nc1ccc(Cl)cc1)c1nc2ccccc2s1	-127
Cc1cc(NC(=O)CSc2nc3ccccc3cc2C#N)no1	-158
COCc1cccc(NC(=O)CCc2ccccc2)c1	-99
COc1ccc(/C=C/C(=O)C(C(N)=O)=C2SCCS2)cc1	-109.0
COc1ccccc1NC(=S)NNC(=O)c1ccccc1	-101
CCN(CC)c1ccc(/C=N/NC(=O)Cc2cccs2)c(O)c1	0
Cc1cc(C)n(-c2nc(NCCN(C)C)c3c4c(sc3n2)CCCC4)n1	0
O=C(CNC(=S)NC(=O)c1ccccc1)c1ccccc1	-83
COc1ccc2nc(NCc3ccccc3)[nH]c2c1	-80
C/C(=N\NC(=O)c1nn(C)c(C)c1Br)c1ccc(NC(=O)c2ccoc2C)cc1	-114.7
CCN(C(=O)c1cc2c(=O)[nH]c3ccc(C)cc3c2s1)c1cccc(C)c1	-217
c1ccc(C2CCC3(CC2)Oc2ccccc2C2CC(c4cccnc4)=NN23)cc1 (configuration not stated)	-86
Cn1cnnc1SCC(=O)Nc1ccc2nc(SCc3ccccc3)sc2c1	-142.1
O=C(NCCC1=CCCCC1)c1cnccn1	-114
O=C(/C=C/c1ccccc1Cl)NC1CCCCC1	-118.6
Cc1ccc2c(c1)c1nc3ccccc3nc1n2C	-90
CC1CCOC(c2coc3ccccc3c2=O)O1 (configuration not stated)	-113
CC1CCCC(C)N1C(=O)C1CC(c2ccc(F)cc2)=NO1 (configuration not stated)	-84
SMILES	aSyn UTR act
O=[N+]([O-])c1ccc2c(c1)nc1n2CCN(c2ccccc2)C1	-125
S=C(NCc1ccccn1)Nc1ccccc1	-86
c1ccc2c(c1)CSc1ccccc1N2	0
Cc1ccccc1-c1nnc(SCc2ccc(F)cc2)o1	-126
Cc1ccc(S(=O)(=O)NC(=O)Nc2ccc(N(C)C)cc2)cc1	-111
Cc1cc(C(=O)CSc2ccc(F)cc2)cc(C)c1O	-109
Nc1ccccc1-c1nc2ccccc2[nH]1	-162.9
Cc1oc(C(C)(C)C)cc1C(=O)Nc1ccc2c(c1)OCCO2	-178.9
Cc1c(/C=N\NC(=O)C2COc3ccccc3O2)c2ccccc2n1C (configuration not stated)	0
O=C(Nc1ccc2ncccc2c1)c1ccccc1Br	-297
COC(=O)c1ccc(N/C=C\C(=O)c2ccc3c(c2)OCO3)cc1	-133
C#CCSc1nnc(-c2ccc(OC)cc2)o1	-266
COc1cccc(N/N=C/c2cccc(Br)c2O)c1	-117
C/C(=N\Nc1nc2ccccc2[nH]1)c1ccccn1	0
Cc1ccc2cc3c(N)c4c(C)ccc(C)c4nc3nc2c1	-77

High-throughput results deposited in PubChem BioAssay by Broad Institute.
